A selection: hits, their analogues and other compounds. The true share with any hit is near 4.6%.
CF NFkB inh: inhibitors of cystic fibrosis induced NF-kB; KKLEB NF-kB-GFP reporter, PAF-induced, GFP fluorescence overnight; inhibition, % at 5 µM; 360,000 compounds, 0.86% hits;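 active = at least 50% inhibition at 5 µM, scaled per plate between neutral and stimulator controls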;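 also: PAF is a Pseudomonas aeruginosa culture filtrate used as stimulus; plate controls were PAF-stimulated DMSO wells for no effect and unstimulated DMSO wells for full effect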
Peg3 prom inh: inhibitors of Peg3 promoter; HeLa PEG-Prom luciferase reporter, luminescence, overnight; inhibition, % at 20 µM; 360,000 compounds, 1.7% hits;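 active = inhibition of at least 50% at 20 µM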
HIF-2a inh: HIF-2a inhibition; inhibition, % at 18.8 µM; AID 624352; 360,000 compounds, 0.72% hits; 786-0 RCC cells HIF-2a reporter, luciferase luminescence, overnight;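 active = inhibition of the luminescence signal of 40% or more relative to plate controls, in a single-dose primary screen at 18.75 µM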
ABHD5 PLIN5 PPI: ABHD5-PLIN5 protein interaction inhibition | Q00G26+Q8WTS1 | Split G. princeps luciferase complementation, luminescence, 4 h | inhibition, % at 4 µM | 360,000 compounds, 0.78% hits | AID 602281;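 active = inhibition above the mean inhibition across every tested compound plus 3 SD, cut at about 22% in these data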;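 also: 0% = DMSO only wells and the 100% control is not disclosed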
KKLEB tox: CF airway cell cytotoxicity counter-screen. KKLEB CF airway cells viability, ATPlite luminescence, overnight; hits give low values; cells stimulated with P. aeruginosa culture filtrate. activity change (cytotoxicity), % at 5 µM. 360,000 compounds, 0.36% hits. AID 602141;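 active = corrected activity change at or below -50% at 5 µM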
Mdm2-MdmX inh: human Mdm2/MdmX binding inhibition; O15151+Q00987; SaOS-2 split-luciferase Mdm2/MdmX complementation, luminescence; inhibition, % at 8 µM; 330,000 compounds, 3% hits; AID 485346;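 active = inhibition of at least 50% at 8 µM in the primary screen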
ABHD5 PLIN5 conf: confirmation of human ABHD5-PLIN5 interaction inhibitors; shares compounds with ABHD5 PLIN5 PPI; biochemical ABHD5-PLIN5 interaction, luminescence; inhibition, % at 4 µM; 2,200 compounds, 67% hits; AID 651612; in the data active = inhibition above about 23%;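 also: 0% = DMSO vehicle wells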
HNF4 counter: counter-screen for ABHD5-PLIN5 inhibitors: HNF4 split-luciferase. shares compounds with ABHD5 PLIN5 PPI. 2,200 compounds, 77% hits. inhibition, % at 4 µM. HNF4 dimerization, luminescence, biochemical;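 active = mean inhibition across replicate wells exceeding the computed hit threshold, cut at about 13% in these data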;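 also: light from luciferase halves that rejoin when HNF4 fusion proteins dimerize; 0% = DMSO only wells and the 100% control is not given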
An asterisk follows results filed as active; . = no result given.

SMILES | CF NFkB inh | Peg3 prom inh | HIF-2a inh | ABHD5 PLIN5 PPI | KKLEB tox | Mdm2-MdmX inh | ABHD5 PLIN5 conf | HNF4 counter
CCOC(=O)c1c(C)nn(-c2ccc(NC(=O)c3cccs3)cc2)c1C | 2 | 19 | -46 | -1 | -4 | 28 | . | .
Cc1ccc(Cl)cc1NC(=O)C[n+]1ccc(Cc2ccc([N+](=O)[O-])cc2)cc1 | 9 | 19 | 6 | 24* | -4 | 17 | 15 | -2
CC1(C)CC[C@]2(C(=O)O[C@@H]3OC(CO)[C@@H](O)[C@H](O)[C@H]3O)CC[C@]3(C)C(=CCC4[C@@]5(C)CC[C@H](O[C@@H]6OC(C(=O)O)[C@@H](O)[C@H](O)[C@H]6O)C(C)(C)C5CC[C@]43C)[C@@H]2C1 (stereo partly drawn) | -5 | -9 | 1 | 4 | 12 | -14 | . | .
Fc1ccccc1CSc1nnc(-c2cnccn2)n1Cc1ccco1 | 6 | -58 | -83 | 0 | -4 | -9 | . | .
CC(=O)Nc1ccccc1C | 16 | 11 | 13 | -9 | -4 | 8 | . | .
COC/C=C/C1=CC2=CC(=O)C(C)(OC(=O)C3CCCC3)C(=O)C2=CO1 (stereo not drawn) | -5 | 14 | 6 | 36* | 9 | -3 | 67* | 39*
CNC[C@@H]1Oc2ccc(NS(=O)(=O)c3ccc(Cl)cc3)cc2C(=O)N([C@H](C)CO)C[C@@H]1C | 26 | -12 | -3 | 25* | -14 | -13 | 19 | -4
O=C(CC1Sc2ncnn2C1=O)Nc1ccccc1 (stereo not drawn) | 18 | 16 | 2 | 27* | -1 | -25 | 11 | 47*
Clc1cccc(CNc2ccn3nc(-c4cccc(OCc5ccccc5)c4)cc3n2)c1 | 38 | -13 | -106 | -3 | -23 | . | . | .
COc1cc(C=C2CN(C)C(=O)C2=O)ccc1O | 0 | 3 | -1 | 9 | -6 | . | . | .
Cc1nc2ccc(C(=O)N/N=C/c3cc([N+](=O)[O-])ccc3O)cc2[nH]1 | -3 | 4 | 7 | 3 | 8 | 0 | . | .
C#CCN1[C@@H]2CCN(C2)c2cc(Br)ccc2S1(=O)=O | 2 | 6 | 21 | -8 | -6 | . | . | .
O=C(O)c1cccc(Nc2cc(Cl)c3nonc3c2[N+](=O)[O-])c1 | 5 | 19 | 9 | 29* | -7 | 13 | 58* | 95*
CCn1c(C)c(C)c2cc(C(=O)NCCc3ccco3)ccc21 | 1 | -51 | -47 | 30* | 11 | 4 | 10 | 16*
COc1ccc2nc(N=NC3=C(O)CC(C)(C)CC3=O)sc2c1 | 25 | 22 | -39 | 6 | -10 | 12 | . | .
CCOC(=O)Cn1c(=NC(=O)c2cc(-c3cccs3)nc3ccccc23)sc2cc(S(N)(=O)=O)ccc21 | 23 | 44 | 35 | 9 | -31 | 32 | . | .
O=C(Nc1cccc(-c2cccc(Cl)c2)c1)C1CCN(Cc2ccc(CO)o2)CC1 | 40 | 54* | -14 | 27* | -24 | 24 | 10 | -1
O=C(CSc1nnc(-c2cnccn2)n1Cc1ccco1)c1ccc2ccccc2c1 | 0 | 5 | -4 | 37* | -14 | -9 | 16 | 27*
O=C(C[n+]1cccc(NC(=O)c2ccccc2)c1)c1ccc(NC(=O)c2ccccc2)cc1 | 9 | -5 | -12 | 24* | 1 | 21 | 14 | -2
O=S1(=O)CC(N2CCCCC2)CN1CCc1ccccc1 (stereo not drawn) | -12 | 9 | 7 | 0 | 2 | . | . | .
O=C(/C=C/c1ccccc1Cl)c1cccnc1 | -2 | 16 | 17 | 71* | 7 | 13 | 100* | 102*
CC(C)Cc1ccc(C(C)CC2=CCC(CN(C)C)C2=O)cc1 (stereo not drawn) | -9 | 101* | -9 | 38* | 2 | . | 82* | 81*
O=c1[nH]c(Sc2ccc([N+](=O)[O-])cc2[N+](=O)[O-])nc2ccccc12 | 22 | -58 | -91 | 41* | -28 | -36 | 41* | 33*
CN(C)CCCN(C(=O)COc1ccc(Cl)cc1)c1nc2ccc(F)cc2s1 | 22 | -56 | -55 | 27* | -2 | 13 | 13 | 3
CCOc1cc(/C=C2/COc3ccccc3C2=O)ccc1OCC(=O)N(C)C | 7 | 16 | 16 | 25* | -9 | . | 71* | 67*
